Source: PubChem
Compounds with a hit are over-represented: about 4% of the library has one in this group of screens.
Shn3 3UTR inh: Schnurri-3 reporter inhibition in Clone20 osteoblasts; Clone20 osteoblast Shn3 3'UTR firefly luciferase, 24 h; inhibition, % at 12.5 µM; hit rate 0.52% among 360,000; AID 588674;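 active means mean inhibition of at least 75% with every replicate also reaching 75%; inconclusive means mean inhibition at least 75% but some replicate below; inactive means mean inhibition below 75%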;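 further: 0% = median of neutral control wells and 100% = pilot-screen positive control compound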
Mdm2-MdmX inh: inhibitors of human Mdm2/MdmX interaction | O15151+Q00987 | SaOS-2 split-luciferase Mdm2/MdmX complementation, luminescence | inhibition, % at 8 µM | hit rate 3% among 330,000 | AID 485346;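 active means inhibition of at least 50% at 8 µM in the primary screen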
CSC inhib: cancer stem cell inhibition. hit rate 1.1% among 300,000. inhibition, % at 7.5 µM. AID 2717. cancer stem cell-like cells viability, luminescence; in the data active means inhibition above about 75%; inconclusive means no clear call, values can overlap the other calls; tested in HMLE shEcad cells
PAX8 inh HTS: inhibitors of PAX8 transcriptional activity in RMG-I cells; hit rate 1.2% among 360,000; AID 652154; inhibition, % at 12.6 µM; RMG-I TPO-luciferase reporter, SteadyGlo, 24 h;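 active means mean replicate inhibition at least 60% with every replicate also reaching 60%; inconclusive means only one of the two criteria is met; inactive means mean below 60% and not all replicates reaching 60%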;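 further: luciferase light reporting Pax8 driven TPO promoter activity; plate controls were median of neutral control wells for no effect and mitoxantrone controls for full effect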
Gli-Sufu antag: Gli-Sufu pathway antagonism; inhibition, % at 5 µM; hit rate 0.74% among 340,000; AID 588413; Sufu-KO-LIGHT fibroblasts, Gli luciferase reporter luminescence;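 active means inhibition above about 55%, limit read from the data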;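 further: 0% = DMSO-treated cells and 100% = wells with medium but no cells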
Beta cell apopt: blocks beta cell apoptosis. INS-1E cytokine-induced death, ATP luminescence, 48 h; percent of positive-control rescue, neutral wells zero. protection from apoptosis, % (concentration not given with the values). hit rate 0.8% among 300,000;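 active means Every replicate reaches about 75%, or at least half do and their mean reaches it too, limit read from the data; inconclusive means At least half of replicates reach the limit but their mean does not; inactive means Under half of replicates reach the limit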;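 further: 0% = cytokine-treated negative control wells and 100% = positive control rescue; higher means more ATP so stronger rescue from cytokine killing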
Mdm2-MdmX conf: confirmation of human Mdm2/MdmX interaction inhibitors. shares compounds with Mdm2-MdmX inh. Mdm2-MdmX binding, luminescent assay. inhibition, % at 8 µM. hit rate 55% among 10,000. AID 489028; in the data active means inhibition above about 40%
FLuc counter: counter-screen for Mdm2/MdmX inhibitors: full-length luciferase; AID 504607; shares compounds with Mdm2-MdmX inh; SaOS-2 full-length luciferase counterscreen, luminescence; hit rate 77% among 6,200; inhibition, % at 8 µM;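 active means mean inhibition at 8 µM reaching about 37%, which flags the compound as non-specific, limit read from the data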;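 further: p53-null SaOS-2 cells with luciferase driven by a doxycycline-inducible promoter; compound on cells about two nights before reading with doxycycline added after day one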
Starred values were filed as active, the others as inactive; ? = inconclusive; . = no result given.

SMILES	Shn3 3UTR inh	Mdm2-MdmX inh	CSC inhib	PAX8 inh HTS	Gli-Sufu antag	Beta cell apopt	Mdm2-MdmX conf	FLuc counter
O=C(Nc1ccc(Cl)cc1)Nc1csc([N+](=O)[O-])c1	60	94*	36	72*	33	80*	76*	31
C[C@H](CO)N1C[C@H](C)[C@H](CN(C)S(=O)(=O)c2ccccc2)Oc2c(NC(=O)Nc3ccc(C(F)(F)F)cc3)cccc2C1=O	.	.	.	-1	.	.	.	.
Cc1ccc(-c2nnc(SCC(=O)Nc3ccccc3F)o2)cc1	75	80*	70	59	-34	11	67*	33
Cc1ccc(S(=O)(=O)N(C)c2ccc(OCC(=O)OCc3cccc(Br)c3)cc2)cc1	-17	.	.	-14	-8	.	.	.
O=C(NCc1ccco1)C12CC3CC(CC(C3)C1)C2	-2	-31	5	.	6	-7	.	.
CS(=O)(=O)N1CC(=O)N2[C@H](C1)[C@@H](c1ccc(C#CCc3ccccc3)cc1)[C@@H]2CO	.	.	.	-12	.	.	.	.
COC(=O)c1ccc2nc(Nc3nc4c(F)cc(F)cc4s3)sc2c1	55	88*	45	.	49	-4	37	.
O=C(C[C@@H]1C[C@H]2c3cc(NC(=O)NC4CCCC4)ccc3O[C@H]2[C@H](CO)O1)NCc1ccc2c(c1)OCO2	.	.	.	-1	.	.	.	.
O=C(N[C@H]1CC[C@@H](CCNS(=O)(=O)c2ccc(Cl)cc2)O[C@@H]1CO)c1cnccn1	.	.	.	2	.	.	.	.
O=c1cc(N2CCN(c3cccc(Cl)c3)CC2)[nH]c(=O)n1C1CCCCC1	-69	84*	66	.	20	89*	72*	40*
Clc1cc2cccnc2c2ncccc12	85	77*	121*	52	3	87*	81*	32
CCNc1ccc2noc3c2c1C(=O)c1ccccc1-3	-14	37	55	.	-7	29	.	.
CCCCCCCN1C(N(C)C)=NC[C@@H]1Cc1ccccc1	79	26	29	15	33	2	.	.
CC1=CC(C)[C@H](/C=N/n2c(=O)[nH]c3c([nH]c4ccc(C)cc43)c2=O)C(C)C1 (stereo not given in full)	17	86*	87*	6	8	25	7	.
CCC(=O)N(C1=C(NC(C)C)C(=O)c2ccccc2C1=O)C(C)C	-24	1	-1	25	8	-3	.	.
O=C(N/N=C/c1c(O)ccc2ccccc12)c1ccc(Br)o1	83	87*	156*	60	66*	102*	81*	54*
COc1ccc(/C=C(\C#N)c2nc3ccc(C)cc3[nH]2)cc1Oc1ccc(C(F)(F)F)cc1[N+](=O)[O-]	8	83*	22	-2	5	43	12	.
Cc1ccc(S(=O)(=O)N(C)C[C@@H]2OCCCC[C@H](C)Oc3ccc(NS(=O)(=O)c4ccc(F)cc4)cc3C(=O)N([C@@H](C)CO)C[C@@H]2C)cc1	.	.	.	58	.	.	.	.
O=c1cc(CSc2ccc(Cl)cc2)nc(-c2ccccc2)[nH]1	0	13	-14	9	-14	2	.	.
O=C(c1ccc2c(Cl)c3c(nc2c1)CCCC3)N1CCC(N2CCCCC2)CC1	-29	58*	27	14	-2	-2	25	.
N#CC1=C(N)OC2=C(CC/C2=C\c2ccccc2Cl)C1c1ccccc1Cl (stereo not given)	-20	66*	67	-14	6	-7	7	.
C[C@H]1CN([C@@H](C)CO)C(=O)Cc2cc(NC(=O)NC3CCCCC3)ccc2O[C@H]1CN(C)C(=O)Nc1ccc(C(F)(F)F)cc1	.	.	.	-9	.	.	.	.
CCN(CC)CCNc1ncnc2c1sc1nc(N3CCOCC3)c3c(c12)CCCC3	3	71*	0	36	3	12	36	65*
COc1ccc(CN(CCC(c2ccccc2)c2ccc(OC(C)C)cc2)C(=O)CCl)cc1OC (stereo not given)	0	101*	?	5	9	9	85*	55*
COc1cc(/C=C2\CC/C(=C\c3cc(OC)c(O)c(OC)c3)C2=O)cc(OC)c1O	34	97*	86*	88*	12	89*	62*	26
Cc1ccc(NS(=O)(=O)c2cc([N+](=O)[O-])ccc2N/N=C/c2sc(N3CCOCC3)nc2-c2ccccc2)c(C)c1	-19	86*	8	-8	7	75*	22	.
C[C@@H]1CN([C@@H](C)CO)C(=O)c2cc(NS(=O)(=O)c3ccc(Cl)cc3)ccc2O[C@@H](C)CCCCO[C@H]1CN(C)S(=O)(=O)c1ccc(F)cc1	.	.	.	-21	.	.	.	.
CCC(=O)N1Cc2cc(C(=O)NCCOC)nc(-c3cccc(-c4ccc(C#N)cc4)c3)c2[C@@H]1CCO	.	.	.	1	.	.	.	.
